For seven compounds, growth results are on record in PubChem BioAssay (NCI).

Among the test systems are HCT-15 colon; HT29 colon; SNB-75 CNS; SNB-19 CNS; U251 CNS; PC-3 prostate; SK-MEL-5 melanoma; UACC-62 melanoma; LOX IMVI melanoma; SK-MEL-28 melanoma; SK-MEL-2 melanoma; EKVX NSCLC; SN12C renal; UO-31 renal; TK-10 renal; ACHN renal; CAKI-1 renal; A498 renal; CCRF-CEM leukemia; MOLT-4 leukemia.
Assay in all cases: NCI-60 one-dose screen, 48 h (100 = growth as untreated, 0 = no growth, -100 = all killed)
What all share (details): 10 µM unless noted

This is part of a sample that, as a whole, favours compounds with a hit. Of some 83,000 tested, about 20% had one in any assay.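 Each cell line was grown in a 96-well plate and treated with one concentration of compound for 48 hours. Values below 10 were considered active.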 A number with no mark means an inactive call. Calls of active or inactive are those of the source.

Regarding `CCOC(=O)c1csc(NC(=O)COc2ccc(/C=C3\Oc4ccccc4C3=O)cc2)n1`, the growth with HCT-15 colon is 113%; in the experiment on HT29 colon it was 106%; in the experiment with SNB-75 CNS it was 81.3%; with SNB-19 CNS, 87.9%; in the experiment with U251 CNS, 91.1%; in the experiment on PC-3 prostate, 96.2%. The growth in the experiment on SK-MEL-5 melanoma is 98.7%; in the experiment on UACC-62 melanoma it was 79.6%; with LOX IMVI melanoma, 78.3%; with SK-MEL-28 melanoma, 112%; in the experiment with SK-MEL-2 melanoma it was 94.8%; with EKVX NSCLC, 74%. The growth with SN12C renal is 91%; in the experiment with UO-31 renal it was -14% (active); in the experiment with TK-10 renal it was 119%; in the experiment on ACHN renal, 108%; with CAKI-1 renal, 91.2%; with A498 renal, 119%. The figures for the growth with CCRF-CEM leukemia and in the experiment with MOLT-4 leukemia were 23.5% and 42.2%, respectively.
As for `O=C(NCCCl)Nc1ncccc1OCc1ccccc1`, the growth in the experiment with HCT-15 colon is 95%; in the experiment on HT29 colon, 94.5%; with SNB-75 CNS it was 103%; in the experiment on SNB-19 CNS, 103%; in the experiment on U251 CNS, 110%; with PC-3 prostate it was 99%. The growth in the experiment with SK-MEL-5 melanoma is 95.9%; in the experiment with UACC-62 melanoma, 92.5%; in the experiment with LOX IMVI melanoma, 102%; with SK-MEL-28 melanoma it was 108%; in the experiment with SK-MEL-2 melanoma, 101%; with EKVX NSCLC it was 98.9%. Also, the growth was 97% in the experiment on SN12C renal; 94.9% in the experiment with UO-31 renal; 88.9% in the experiment on TK-10 renal; 110% in the experiment on ACHN renal; 97.9% with CAKI-1 renal; 90% with A498 renal. Besides, the growth in the experiment on CCRF-CEM leukemia is 106%; in the experiment on MOLT-4 leukemia it was 95.3%.
`CC1CCc2c(C(=O)Nc3ncc(Cc4cccc([N+](=O)[O-])c4)s3)csc2C1` (stereo not given): the growth with HCT-15 colon was 26.2%; in the experiment on HT29 colon it was 14.9%; with SNB-75 CNS, -14.6% (active); in the experiment with SNB-19 CNS, 31.8%; in the experiment with U251 CNS, 26.9%; in the experiment on PC-3 prostate, 35.7%. Besides, the growth in the experiment on SK-MEL-5 melanoma was 21.1%; in the experiment with UACC-62 melanoma, 13.9%; with LOX IMVI melanoma, 20%; in the experiment on SK-MEL-28 melanoma, 60.7%; in the experiment with SK-MEL-2 melanoma it was 52.7%; in the experiment with EKVX NSCLC, 25.6%. Further, the growth was 41.7% in the experiment with SN12C renal; 32.4% in the experiment on UO-31 renal; 46.7% in the experiment with TK-10 renal; 30.5% in the experiment on ACHN renal; 19.2% in the experiment on CAKI-1 renal; 10.7% in the experiment with A498 renal. In addition, the growth in the experiment with CCRF-CEM leukemia is 16.8%; in the experiment on MOLT-4 leukemia it was 26%.
`O=C(/C=C(/C=C/c1ccc2[nH]ccc2c1)OB(F)F)/C=C/c1ccc2[nH]ccc2c1`: the growth was -52.9% (active) with HCT-15 colon; -55.7% (active) in the experiment with HT29 colon; 23.1% in the experiment with SNB-75 CNS; 12.9% in the experiment with SNB-19 CNS; -84.1% (active) with U251 CNS; -6.64% (active) with PC-3 prostate. Also, the growth in the experiment with SK-MEL-5 melanoma was 12.2%; in the experiment on UACC-62 melanoma, -21.5% (active); in the experiment with LOX IMVI melanoma, -64.3% (active); in the experiment on SK-MEL-28 melanoma, 22%; with SK-MEL-2 melanoma, 25.8%; in the experiment on EKVX NSCLC, 4.65% (active). Also, the growth in the experiment with SN12C renal was 10%; in the experiment on UO-31 renal, 2.63% (active); in the experiment on TK-10 renal it was 5.77% (active); in the experiment with ACHN renal, -22.4% (active); in the experiment on CAKI-1 renal, -14.5% (active); in the experiment on A498 renal, 32.5%. Also, the results for the growth with CCRF-CEM leukemia and in the experiment with MOLT-4 leukemia were -19.9% (active) and -4.43% (active), respectively.
Consider `CCCCCOC(=O)c1c(C)[nH]c(/C=C2\N=C(c3ccc[nH]3)C=C2OC)c1C`, for which the growth in the experiment on HCT-15 colon is -28.8% (active); in the experiment on HT29 colon, -28% (active); in the experiment on SNB-75 CNS, -28.1% (active); in the experiment with SNB-19 CNS, 21.2%; in the experiment on U251 CNS, -24.1% (active); with PC-3 prostate, 12.3%. In addition, the growth in the experiment with SK-MEL-5 melanoma is -100% (active); in the experiment with UACC-62 melanoma it was -70.9% (active); in the experiment with LOX IMVI melanoma, -99.7% (active); with SK-MEL-28 melanoma, -45.8% (active); in the experiment with SK-MEL-2 melanoma it was -71.2% (active); with EKVX NSCLC, 12.5%. The growth is 3.4% (active) in the experiment with SN12C renal; -69.6% (active) in the experiment with UO-31 renal; 4.49% (active) in the experiment on TK-10 renal; -72.3% (active) in the experiment on ACHN renal; -17.3% (active) in the experiment on CAKI-1 renal; -21% (active) in the experiment on A498 renal. The growth was -13.2% (active) in the experiment with CCRF-CEM leukemia and 9.58% (active) with MOLT-4 leukemia.
Turning to `O=C1/C(=C/c2ccc([N+](=O)[O-])cc2)COc2ccc(O)cc21`, the growth in the experiment with HCT-15 colon is 28.3%; in the experiment with HT29 colon, 4.43% (active); with SNB-75 CNS, 83.4%; with SNB-19 CNS, 91.4%; in the experiment on U251 CNS, 66.1%; in the experiment with PC-3 prostate it was 88.3%. Besides, the growth in the experiment with SK-MEL-5 melanoma is 94%; with UACC-62 melanoma it was 76.3%; with LOX IMVI melanoma it was 1.76% (active); in the experiment with SK-MEL-28 melanoma, 108%; with SK-MEL-2 melanoma it was 109%; in the experiment on EKVX NSCLC, 92.3%. Moreover, the growth is 76.8% with SN12C renal; 53.7% in the experiment on UO-31 renal; 92.7% with TK-10 renal; 82.7% with ACHN renal; 63.6% in the experiment on CAKI-1 renal; 99.5% with A498 renal. In addition, the growth in the experiment on CCRF-CEM leukemia was 3.96% (active); in the experiment on MOLT-4 leukemia it was 39.3%.
For `CCN(CC)S(=O)(=O)c1ccc(S(=O)(=O)N2CCC[C@@H](C(=O)N3CCN(c4nc(C(C)C)no4)CC3)C2)cc1`, the growth with HCT-15 colon was 92.2%; in the experiment on HT29 colon, 87.8%; in the experiment on SNB-75 CNS it was 56.4%; with SNB-19 CNS it was 64.2%; in the experiment with U251 CNS, 85.3%; with PC-3 prostate, 76.2%. The growth with SK-MEL-5 melanoma was 17.2%; in the experiment with UACC-62 melanoma it was 59.7%; with LOX IMVI melanoma, 54%; with SK-MEL-28 melanoma it was 91%; in the experiment with SK-MEL-2 melanoma, 94.6%; with EKVX NSCLC it was 55.1%. Besides, the growth with SN12C renal was 84.9%; with UO-31 renal, 58.6%; with TK-10 renal, 74.5%; in the experiment on ACHN renal, 68.5%; in the experiment with CAKI-1 renal, 58.4%; in the experiment on A498 renal, 6.31% (active). The growth in the experiment on CCRF-CEM leukemia is 63.7%; with MOLT-4 leukemia, 61.1%.
